# In all, about 360,000 compounds went through this assay and about 11,000 (3.1%) were called active. Roughly 4% stayed inconclusive and do not appear here. Shown is part of a subset that was picked to be rich in actives. Unmarked numbers belong to inactive results. Calls follow the shape of the dose curve; as a rule, active = well fitted inhibition curve with a large enough effect; inconclusive = small, poorly fitted or top-dose-only effect; inactive = no such curve, though single readings can be large or run the other way.
# Biological target: Schistosoma mansoni thioredoxin glutathione reductase (TGR) (UniProt Q962Y6)
# Test: qHTS Assay for the Inhibitors of Schistosoma Mansoni Peroxiredoxins; also: nearly all actives have a fitted effect of over 60% in size
# Conditions: purified TGR, DTNB reduction, TNB absorbance 405 nm; series mostly up to 114 µM; activity change, negative = inhibition: at the top concentration
# How it was run: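 First, TGR (20 nM dispensed) and NADPH were mixed with compound. Second, a 15 min room-temperature incubation followed. Third, further NADPH and then DTNB were added to start the reaction. Finally, TNB absorbance was monitored kinetically.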
# % is scaled to controls: 0 for no effect and ±100 for the full control effect; potency is read from the fitted curve at half-maximal effect.
Compound,"activity change, negative = inhibition [%]",Potency
C=CCOC(=O)C1=C[C@@H](c2ccccc2)C[C@@H](OCc2ccc(CO)cc2)O1,-32,
O=C(c1ccco1)N1CCN(C(=O)c2ccc(COc3ccc(F)cc3)o2)CC1,,44.7 µM (active)
COc1ccc(C2(Nc3cccc(F)c3)C(=O)c3ccccc3C2=O)cc1,9.65,
Cc1cc(N)n(-c2ccc(S(=O)(=O)N3CCCC3)cc2[N+](=O)[O-])n1,,50.1 µM (active)
COc1cccc(-n2cc(C(=O)NCc3cccc(Cl)c3)c3ccccc3c2=O)c1,-13.4,
COc1cc(C(=O)Nc2ccc(OCc3cc(=O)n4ccc(C)cc4n3)cc2)cc(OC)c1OC,0.391,
COc1ccccc1CNS(=O)(=O)c1cc(Br)cc2c1N(C(C)=O)C(C)C2 (configuration not stated),-2.24,
Cc1ccc(S(=O)(=O)n2cnc3ccccc32)c(C)c1,-18.3,
O=C(Nc1ccc(Cl)cc1)C1c2cccc[n+]2CC(=O)N1Cc1ccc2c(c1)OCO2 (configuration not stated),,20 µM (active)
CCOc1ccc(CNCCSc2nnnn2C)cc1,,inactive
COc1ccc(C2CC(c3cccs3)=NN2c2nc(C)c(C(C)=O)s2)cc1OC (configuration not stated),0.274,
Cc1nc2sc(C)c(C)n2c(=O)c1S(=O)(=O)NCCc1ccc(Cl)cc1,0.289,
CC(C)=C1C2CCC1C1C(=O)N(NC(=O)c3ccco3)C(=O)C21 (configuration not stated),5.25,
COc1cc(/C=N/NC(=S)Nc2cccnc2)cc(OC)c1O,-21.6,
CCOC(=O)c1ccc(-c2ccc(/C=C(\C#N)C(=O)Nc3ccc(OCC)cc3)o2)cc1,8.1,
COc1ccc(/C=C/C(=O)OCC(=O)Nc2cccc(Oc3ccccc3)c2)c(OC)c1,2.08,
Cc1cccc2sc(N(CCCN(C)C)C(=O)CCS(=O)(=O)c3ccccc3)nc12,,10 µM (active)
Cc1cc([N+](=O)[O-])c(-c2ccc(/C=N/n3cnnc3)o2)cc1Cl,,50.1 µM (active)
O=C(CC1Oc2ccccc2NC1=O)NCc1ccc(F)cc1 (configuration not stated),-0.707,
COc1cc2[nH]c(=O)n(Cc3ccc(C(=O)NCc4ccc(C)cc4)cc3)c(=O)c2cc1OC,1.94,
CCCCn1c(=O)c2oc3ccccc3c2n(CC(=O)Nc2ccccc2OC)c1=O,9.58,
Cc1cc(C)c2oc(C(=O)Nc3c(C(=O)Nc4ccccc4)oc4ccccc34)cc(=O)c2c1,-0.605,
CSc1oc(-c2cccs2)nc1S(=O)(=O)c1ccc(Br)cc1,-4.01,
O=C(Nc1ncc2c(n1)-c1ccccc1OC2)c1ccc(Cl)cc1,-18.3,
C=Cc1ccc(Cn2c(C(=O)OC)cc3sc(C)cc32)cc1,5.62,

Compound,"activity change, negative = inhibition [%]",Potency
CC(=O)Nc1ccc(NC(=O)CSc2nnc3c4cc(Br)ccc4n(C)c3n2)cc1,0.416,
CCc1ccc2oc(-c3ccc(NC(=O)c4cc5ccccc5o4)cc3)nc2c1,5.27,
COc1ccc(OCCCC(=O)Nc2nnc(C3CCCO3)s2)cc1 (configuration not stated),-23.5,
COc1ccc(C2NC(=O)c3ccccc3N2)cc1 (configuration not stated),10.4,
COc1ccc(NC(=O)Cn2c(=O)n(CCC(C)C)c(=O)c3cccnc32)cc1Cl,4.25,
Cc1ccc(N(Cc2cc(=O)[nH]c3ccccc23)C(=O)CCl)cc1,,3.16 µM (active)
COc1ccc([N+](=O)[O-])cc1NC(=O)COC(=O)/C=C/c1ccco1,-20.8,
O=C(NN1C(=O)C2C3C=CC(C3)C2C1=O)c1ccco1 (configuration not stated),-12.2,
Cc1n[nH]c(=O)c2c(NC(=O)CSc3ccccc3F)oc(C)c12,-30.9,
O=C(CN1CCN(c2ccc(Cl)cc2)CC1)c1ccccc1,,17.8 µM (active)
CN(Cc1ccccc1)C(=O)c1cn(C)c2ccc(S(=O)(=O)N3CCCCC3)cc2c1=O,-7.29,
O=S(=O)(O)Oc1c[nH]c2ccccc12,,20 µM (active)
CCOC(=O)C1CCCN(C(=O)c2cncc(Br)c2)C1 (configuration not stated),-2.66,
CN(c1ccccc1)S(=O)(=O)c1ccc(Cl)c(C(=O)OCC(=O)NCc2ccco2)c1,,22.4 µM (active)
Cn1sc(=O)c2cc(S(=O)(=O)NC3CC3)ccc21,,1.58 µM (active)
C/C(CCC(=O)OC[C@H]1O[C@H](C#Cc2ccccc2)C=C[C@@H]1Oc1ccc(C)cc1)=N\OC[C@@H](O)[C@H]1O[C@@H]2OC(C)(C)O[C@@H]2[C@H]1O,,2.51 µM (active)
CCc1ccc2ncc3c(-c4ccc(C)cc4)nn(CC(=O)NCc4ccccc4)c3c2c1,-0.883,
Cc1cc(NC(=O)CCS(=O)(=O)c2ccc(F)cc2)no1,,17.8 µM (active)
Cn1c(=O)c2c(nc(SCC(=O)Nc3ccc(F)cc3)n2Cc2ccc(Cl)cc2)n(C)c1=O,-12,
Cc1nnc2n1N=C(c1ccccc1)CS2,,39.8 µM (active)
COCCCNC(=O)Cc1ccc(-n2c(C)nc3cccnc32)cc1,-7.9,
O=C(Nc1cc(C(F)(F)F)ccc1Cl)c1ccc2c(c1)CCN2S(=O)(=O)c1ccccc1,3.48,
CN(C)S(=O)(=O)c1cccc(NC(=O)COC(=O)/C=C/c2cccs2)c1,-1.01,
COc1ccc(OCCC(=O)c2ccc(OC)cc2)cc1,,1.78 µM (active)
Cc1nc(-c2ccccc2)sc1C(=O)/C=C/N(C)C,-15.3,

Compound,"activity change, negative = inhibition [%]",Potency
C=C(Br)CN1CCN(CC(=C)Br)CC1,,10 µM (active)
CC(=O)Nc1cccc(NC(=O)CSc2nccn2Cc2ccc3c(c2)OCO3)c1,0.562,
Cc1ccc(C)n1NC(=O)c1ccc([N+](=O)[O-])cc1,-23.3,
O=C(CSc1ccsc1[N+](=O)[O-])N1CCCCC1,,31.6 µM (active)
Fc1cccc(-n2ncc3c2ncn2nc(-c4ccccc4Cl)nc32)c1,-1.22,
CCCOc1ccc(C(=O)Nc2ccc3oc(-c4cccc(Cl)c4Cl)nc3c2)cc1,-6.36,
Fc1ccccc1C(c1nnnn1Cc1ccc2c(c1)OCO2)N1CCN(Cc2ccccc2)CC1 (configuration not stated),-21.9,
CCOc1ccc(-n2c(C)nc3c(cnn3-c3ccc(C)cc3)c2=O)cc1,1.06,
Cc1nn(C)c(C)c1CN(C(=O)CCc1nnc(Cc2c[nH]c3ccccc23)o1)C(C)C,,35.5 µM (active)
O=C(NCc1ccco1)c1cc2sccc2n1Cc1ccc(F)cc1,-20.7,
CCc1ccc(NC(=O)NC(C)c2ccc3c(c2)OCO3)cc1 (configuration not stated),-3.56,
COC(=O)c1ccccc1NC(=O)Cc1ccccc1OC,0.626,
Cc1ccc2sc(N(CCN(C)C)C(=O)/C=C/c3cccs3)nc2c1C,2.08,
Cc1cc(-c2ccc(/C=N/n3cnnc3)o2)c([N+](=O)[O-])cc1C,,35.5 µM (active)
COc1cc(CC(=O)N/N=C/c2ccccc2)c([N+](=O)[O-])cc1OC,-4.34,
COc1ccc(CCN2C(=O)C3CC=C(C)CC3C2=O)cc1OC (configuration not stated),-4.3,
COc1ccccc1C(=O)Nn1cnnc1,-0.277,
COCC(C)NS(=O)(=O)c1ccc(N2CCCCS2(=O)=O)cc1 (configuration not stated),0.108,
COC(=O)c1cc(S(=O)(=O)N2CCN(c3cc(Cl)ccc3C)CC2)c[nH]1,2.69,
Cc1cccc(-n2ccnc2SCC(=O)Nc2cc(C(F)(F)F)ccc2Cl)c1,0.387,
Cc1cccc(NC(=O)CSc2nc3c([nH]c4ccccc43)c(=O)n2-c2cc(C)cc(C)c2)c1,4.01,
COc1cccc(NC(=O)N2CCCC2C(=O)NC2CCCCC2)c1 (configuration not stated),4.18,
O=C(NCc1ccco1)C1CCCN(S(=O)(=O)c2cnc[nH]2)C1 (configuration not stated),0,
O=C(NCc1ccc(Cl)c(Cl)c1)c1cccnc1,10,
O=c1cc(CO)oc(C(Nc2cccc([N+](=O)[O-])c2)c2ccccn2)c1O (configuration not stated),,50.1 µM (active)

Compound,"activity change, negative = inhibition [%]",Potency
CCOc1ccc(NC(=O)c2c(NC(=O)Cc3ccccc3)sc3c2CCC(C)C3)cc1 (configuration not stated),-1.16,
CC(=O)c1ccc(NC(=O)CSc2nnc(NC(=O)Nc3ccccc3)s2)cc1,1.64,
CCc1ccc(C(=O)CC2(O)C(=O)N(CCc3ccccc3)c3ccc(Br)cc32)cc1 (configuration not stated),6.62,
Cc1nn(C(C)C(=O)Nc2ccc(C(C)C)cc2)c(=O)c2c1sc1ccccc12 (configuration not stated),-4.07,
COc1ccc(C(=O)NN2C(=O)C3C(c4ccccc4)C=CC(c4ccccc4)C3C2=O)cc1 (configuration not stated),0.253,
CCc1ccc(NC(=O)CN2CCSc3ccc(S(=O)(=O)N4CCCC4)cc32)cc1,6.65,
COc1ccc2oc(=N)c(C(=O)Nc3ccc(Br)cc3)cc2c1,3.72,
CCOc1ccc(-c2cc(C)n3nc(C(=O)Nc4ccc(C)c(C)c4)cc3n2)cc1,-1.55,
O=C(CSc1nc(Nc2ccc(F)c(F)c2)c2ccccc2n1)c1ccc(Cl)cc1,-0.95,
O=C(NNC1CC(=O)N(c2cccc(Cl)c2)C1=O)c1cccnc1 (configuration not stated),-28,
CCc1cccc(-n2nnc(-c3nsc(NC(=O)c4ccc(C)cc4)n3)c2C)c1,5.78,
O=c1[nH]c2ccccc2n2c(-c3ccccc3)nnc12,,0.1 µM (active)
CCN1CC(CN(C)Cc2nc(-c3ccc(Cl)cc3)no2)CC1=O (configuration not stated),-4.79,
O=C1CC(N2CCN(c3ccc(F)cc3)CC2)C(=O)N1c1ccccc1 (configuration not stated),,50.1 µM (active)
NS(=O)(=O)c1ccc2nc(NC(=O)COc3ccccc3)sc2c1,0.388,
CCN(c1ccc(Cl)cc1)S(=O)(=O)c1nnc(NC(=O)c2ccco2)s1,6.5,
CCN(CC)S(=O)(=O)c1ccc2c(c1)nc(CN(C)C(=O)Nc1ccc(Cl)cc1)n2C,4.09,
O=C(CSc1nnc(-c2ccco2)n1CC1CCCO1)c1ccccc1 (configuration not stated),,25.1 µM (active)
O=C(O)c1cnn2c(C(F)(F)F)cc(-c3ccccc3)nc12,-20.4,
Cc1nc(-c2ccc(Cl)cc2)sc1C1(C)CC(c2ccccc2F)=NO1 (configuration not stated),-13.9,
CC(=O)C1=C(C)NC(=O)NC1c1ccc2c(c1)OCO2 (configuration not stated),0.759,
COc1ccc(CNC(=O)c2cc3c(=O)[nH]c4ccccc4c3s2)cc1,-3.05,
